Common to all, as to assay: NCI-60 one-dose screen, 48 h (100 = growth as untreated, 0 = no growth, -100 = all killed)
Common to all, as to details: 10 µM unless noted

The test system of assay [1] is DU-145 prostate.
The subject of assay [2] is K-562 leukemia.
Assay [3] concerns MALME-3M melanoma.
For assay [4], the system named is MDA-MB-231 breast.
Assay [5] has as its system RXF 393 renal.
Assay [6] has as its system SF-268 CNS.
Assay [7] deals with SF-295 CNS.
Assay [8] relates to SF-539 CNS.
For assay [9], the system named is UACC-257 melanoma.
The test system of assay [10] is M14 melanoma.
Assay [11] deals with HCT-15 colon.
Assay [12] relates to HT29 colon.
Assay [13] deals with SNB-75 CNS.
The subject of assay [14] is SNB-19 CNS.
Assay [15] deals with U251 CNS.
Assay [16] has as its system PC-3 prostate.
The test system of assay [17] is SK-MEL-5 melanoma.
The test system of assay [18] is UACC-62 melanoma.
The test system of assay [19] is LOX IMVI melanoma.
The subject of assay [20] is SK-MEL-28 melanoma.

The panel holds about 83,000 compounds, 20% with a hit somewhere; the sample as a whole holds those more often.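 48-hour exposure, single concentration, 96-well plates; percent growth endpoint where 0 means no net growth. Active: below 10.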 Unmarked numbers belong to inactive results. Active and inactive are the calls of the source.

On to `Cc1ccc(/C=C(\C#N)n2nnc3cc(F)c(F)cc32)cc1`, for which the growth in [1] was -3.37% (active); in assay [2], 4.34% (active); in assay [3], 33%; in assay [4] it was 12%; in assay [5], -0.406% (active); in assay [6], 23.4%. For the same compound, the growth in assay [7] is 36.6%; in [8], -25.5% (active); in assay [9] it was 38%; in assay [10] it was -27.7% (active); in assay [11], 14.6%; in assay [12], 5.95% (active). Besides, the growth was -15.2% (active) in assay [13]; 31.9% in assay [14]; 24.4% in assay [15]; 21.3% in assay [16]; 16.4% in assay [17]; 34.7% in assay [18]. Moreover, the results for the growth in [19] and in [20] were -17.6% (active) and 39.5%, respectively.
With `NC(=O)c1cccc([C@@H]2O[C@H](CO)[C@@H](O)[C@H]2O)c1`, the growth in assay [1] was 66.5%; in [2], 27%; in [3] it was 103%; in [4], 55.5%; in [5], 73.3%; in assay [6] it was 48%. For the same compound, the growth in assay [7] is 65.7%; in assay [8], 14.4%; in [9], 97.7%; in assay [10], 17.1%; in [11], 12.8%; in assay [12], 54%. Besides, the growth in assay [13] was 9.91% (active); in assay [14] it was 54.2%; in [15], 41.1%; in assay [16], 47.8%; in assay [17], 97.4%; in assay [18], 88.6%. Further, the growth was 91.5% in assay [19] and 62.1% in assay [20].
Regarding `COc1ccc(Cn2cc(C(=O)N=Nc3c(O)[nH]c4c(C)cccc34)nn2)cc1`, the growth was 60.4% in [1]; 63.2% in assay [2]; 40.5% in [3]; 51% in [4]; 81.9% in [5]; 87.3% in [6]. In addition, the growth in assay [7] was 111%; in [8] it was 80.1%; in assay [9], 93.7%; in assay [10] it was 71.9%; in [11], 68%; in [12] it was 67.4%. Further, the growth in [13] was 27.3%; in [14], 97.5%; in assay [15], 108%; in assay [16], 61.3%; in assay [17] it was 93.8%; in [18], 74.1%. For the same compound, the growth in [19] is 75.3%; in [20] it was 94.9%.
Take `Nc1[nH]c(=S)nc2oc(-c3ccccc3)c(-c3ccccc3)c12`: the growth was 106% in assay [1]; 95.2% in assay [2]; 108% in assay [3]; 103% in assay [4]; 93% in [5]; 95.9% in assay [6]. The growth in assay [7] was 96.1%; in assay [8] it was 98.6%; in assay [9], 102%; in assay [10] it was 106%; in assay [11] it was 97.3%; in assay [12], 101%. Further, the growth in assay [13] was 90.3%; in [14], 98%; in [15], 103%; in [16] it was 97.4%; in assay [17], 102%; in [18], 91.5%. Also, the growth in assay [19] is 98%; in assay [20], 101%.
Take `COc1ccc(N2CCN(C(=O)c3sc4nc(C)c(Br)c(C)c4c3N)CC2)cc1`: the growth in assay [1] is 104%; in assay [2], 97.3%; in assay [3], -12.3% (active); in assay [4], 84.2%; in assay [5], 116%; in [6] it was 89.1%. In addition, the growth is 95.6% in assay [7]; 91.8% in assay [8]; 99.7% in [9]; 99.3% in assay [10]; 102% in assay [11]; 102% in assay [12]. Further, the growth was 76.6% in assay [13]; 98.9% in assay [14]; 87.4% in [15]; 81.9% in [16]; 93.4% in assay [17]; 89.2% in assay [18]. For the same compound, the growth in assay [19] was 93%; in [20], 104%.
For `CCOC(=O)c1c(C)nc2ccccc2c1/C=C/c1ccccc1`, the growth in [1] is 91.9%; in assay [2] it was 44.4%; in assay [3] it was 111%; in [4] it was 81.9%; in assay [5], 113%; in assay [6], 85.4%. Also, the growth is 66.4% in assay [7]; 89% in assay [8]; 76.6% in assay [9]; 82.8% in assay [10]; 64.3% in [11]; 82.6% in assay [12]. Moreover, the growth in [13] is 80.1%; in [14], 77.3%; in [15] it was 79.7%; in [16], 69.9%; in [17] it was -0.202% (active); in [18], 52.2%. Also, the growth in [19] was 71.8%; in assay [20], 102%.
Take `Nc1nc(N)c2c(n1)NC(c1cccc(Nc3ccnc4cc(C(F)(F)F)ccc34)c1)CC(c1ccccc1)=N2` (stereo not given): the growth was 71.9% in assay [1]; 13.5% in [2]; 67% in assay [3]; 58.5% in [4]; 44.9% in [5]; 52.3% in assay [6]. The growth in assay [7] is 50.1%; in assay [8], 77.1%; in assay [9] it was 69%; in assay [10] it was 30.2%; in assay [11] it was 23.7%; in assay [12], 8.53% (active). Moreover, the growth in assay [13] is 48.1%; in [14], 64.4%; in assay [15], 36.5%; in [16], 39.2%; in assay [17], 21.9%; in [18], 73.8%. For the same compound, the growth was 45.6% in assay [19] and 84% in assay [20].

Source of the values: PubChem BioAssay (NCI).
